According to ChEMBL document CHEMBL1961873, “Compounds: GSK PKIS; Assays: Nanosyn kinase panel” (2012):

Key:
[1] = target: RAC-alpha serine/threonine-protein kinase (Homo sapiens) (UniProt P31749); conditions: at 0.1 µM
[2] = target: RAC-alpha serine/threonine-protein kinase (Homo sapiens) (UniProt P31749); conditions: at 1 µM
[3] = target: RAC-beta serine/threonine-protein kinase (Homo sapiens) (UniProt P31751); conditions: at 0.1 µM
[4] = target: RAC-beta serine/threonine-protein kinase (Homo sapiens) (UniProt P31751); conditions: at 1 µM
[5] = target: RAC-gamma serine/threonine-protein kinase (Homo sapiens) (UniProt Q9Y243); conditions: at 0.1 µM
Sequence of RAC-gamma serine/threonine-protein kinase (Homo sapiens) (Q9Y243 whole entry): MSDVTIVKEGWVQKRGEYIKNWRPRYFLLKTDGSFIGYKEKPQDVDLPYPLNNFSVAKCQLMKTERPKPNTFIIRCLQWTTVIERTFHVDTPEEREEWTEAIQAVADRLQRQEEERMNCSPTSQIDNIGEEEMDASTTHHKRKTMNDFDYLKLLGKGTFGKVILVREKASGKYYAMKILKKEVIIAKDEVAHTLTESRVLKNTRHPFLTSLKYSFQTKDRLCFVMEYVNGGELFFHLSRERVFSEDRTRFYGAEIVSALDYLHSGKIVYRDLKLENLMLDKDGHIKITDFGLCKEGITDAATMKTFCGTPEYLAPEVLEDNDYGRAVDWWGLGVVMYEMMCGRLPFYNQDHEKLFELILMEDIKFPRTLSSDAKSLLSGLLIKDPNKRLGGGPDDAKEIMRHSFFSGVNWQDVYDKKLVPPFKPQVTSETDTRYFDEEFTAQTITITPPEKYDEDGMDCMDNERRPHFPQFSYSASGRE

[6] = target: RAC-gamma serine/threonine-protein kinase (Homo sapiens) (UniProt Q9Y243); conditions: at 1 µM
[7] = target: G protein-coupled receptor kinase 6 (Homo sapiens) (UniProt P43250); conditions: at 0.1 µM
Sequence of G protein-coupled receptor kinase 6 (Homo sapiens) (P43250 whole entry, looked up): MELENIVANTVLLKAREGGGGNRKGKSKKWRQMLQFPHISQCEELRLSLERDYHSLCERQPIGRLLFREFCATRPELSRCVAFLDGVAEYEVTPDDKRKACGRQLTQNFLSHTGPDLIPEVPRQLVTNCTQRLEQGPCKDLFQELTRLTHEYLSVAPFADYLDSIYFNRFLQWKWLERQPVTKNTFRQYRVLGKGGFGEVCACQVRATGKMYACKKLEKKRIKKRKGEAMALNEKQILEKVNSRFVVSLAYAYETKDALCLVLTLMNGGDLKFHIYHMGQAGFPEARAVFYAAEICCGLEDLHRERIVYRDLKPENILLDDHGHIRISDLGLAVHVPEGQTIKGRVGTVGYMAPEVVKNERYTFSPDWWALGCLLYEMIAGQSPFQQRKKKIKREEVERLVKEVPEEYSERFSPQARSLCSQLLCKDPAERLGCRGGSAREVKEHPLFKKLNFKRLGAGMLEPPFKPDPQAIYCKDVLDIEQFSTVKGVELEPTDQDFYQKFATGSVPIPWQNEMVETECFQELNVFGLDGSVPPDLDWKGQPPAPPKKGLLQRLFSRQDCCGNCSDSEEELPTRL

[8] = target: G protein-coupled receptor kinase 6 (Homo sapiens) (UniProt P43250); conditions: at 1 µM
[9] = target: T1, Rhodopsin kinase GRK7 (Homo sapiens) (UniProt Q8WTQ7); conditions: at 0.1 µM
T1 sequence (whole entry): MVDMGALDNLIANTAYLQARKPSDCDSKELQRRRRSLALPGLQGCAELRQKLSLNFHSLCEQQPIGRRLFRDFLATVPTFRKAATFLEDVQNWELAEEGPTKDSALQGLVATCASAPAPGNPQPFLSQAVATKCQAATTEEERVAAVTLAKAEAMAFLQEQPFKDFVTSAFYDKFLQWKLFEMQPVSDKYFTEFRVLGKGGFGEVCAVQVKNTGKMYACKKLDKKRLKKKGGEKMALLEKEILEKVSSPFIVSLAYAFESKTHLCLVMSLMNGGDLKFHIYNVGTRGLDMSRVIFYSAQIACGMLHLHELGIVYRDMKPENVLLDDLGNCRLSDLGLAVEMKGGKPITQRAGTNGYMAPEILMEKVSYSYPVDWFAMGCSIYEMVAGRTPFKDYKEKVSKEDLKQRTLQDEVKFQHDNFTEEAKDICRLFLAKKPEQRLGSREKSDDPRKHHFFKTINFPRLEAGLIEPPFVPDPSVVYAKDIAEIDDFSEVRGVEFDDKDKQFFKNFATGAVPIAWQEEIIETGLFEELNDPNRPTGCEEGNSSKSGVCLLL

[10] = target: T1, Rhodopsin kinase GRK7 (Homo sapiens); conditions: at 1 µM

Sequence of RAC-alpha serine/threonine-protein kinase (Homo sapiens) (P31749 whole entry): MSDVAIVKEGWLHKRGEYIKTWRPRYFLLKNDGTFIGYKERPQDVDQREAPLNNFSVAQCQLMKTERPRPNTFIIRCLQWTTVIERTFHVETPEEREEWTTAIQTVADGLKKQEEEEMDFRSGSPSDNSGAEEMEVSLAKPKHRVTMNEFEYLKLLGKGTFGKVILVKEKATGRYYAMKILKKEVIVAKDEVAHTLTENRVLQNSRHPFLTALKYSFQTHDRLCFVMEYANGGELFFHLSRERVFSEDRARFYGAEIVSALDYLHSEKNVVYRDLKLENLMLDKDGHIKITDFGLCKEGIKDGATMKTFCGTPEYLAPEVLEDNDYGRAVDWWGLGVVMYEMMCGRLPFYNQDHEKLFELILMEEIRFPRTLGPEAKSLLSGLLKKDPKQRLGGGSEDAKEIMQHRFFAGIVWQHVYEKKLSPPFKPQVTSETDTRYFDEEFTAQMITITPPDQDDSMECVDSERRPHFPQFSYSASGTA
Sequence of RAC-beta serine/threonine-protein kinase (Homo sapiens) (P31751 whole entry): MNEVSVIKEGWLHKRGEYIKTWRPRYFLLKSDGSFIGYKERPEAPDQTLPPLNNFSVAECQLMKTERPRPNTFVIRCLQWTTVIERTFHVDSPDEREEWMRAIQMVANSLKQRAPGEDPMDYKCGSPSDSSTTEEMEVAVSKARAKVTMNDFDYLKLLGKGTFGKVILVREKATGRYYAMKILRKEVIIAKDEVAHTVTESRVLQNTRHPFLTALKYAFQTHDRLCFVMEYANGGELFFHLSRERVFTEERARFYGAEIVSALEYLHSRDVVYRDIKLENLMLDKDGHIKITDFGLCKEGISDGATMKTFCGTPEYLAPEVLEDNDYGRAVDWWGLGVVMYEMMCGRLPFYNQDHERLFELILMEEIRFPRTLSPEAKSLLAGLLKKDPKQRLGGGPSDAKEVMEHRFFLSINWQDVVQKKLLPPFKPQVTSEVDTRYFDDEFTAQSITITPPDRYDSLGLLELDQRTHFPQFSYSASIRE

Row | Structure (SMILES) | inhibition [1] | inhibition [2] | inhibition [3] | inhibition [4] | inhibition [5] | inhibition [6] | inhibition [7] | inhibition [8] | inhibition [9] | inhibition [10]
1 | c1cc(-c2cnn3nc(N4CCOCC4)ccc23)nc(NC2CC2)n1 | 0.69% | 1.04% | 3.2% | 2.75% | 1.36% | 1.78% | 0.85% | 1.72% | 3.91% | 6.6%
2 | Cc1ccc2c(-c3ccnc(Nc4ccccc4)n3)c(-c3ccc(F)cc3)nn2n1 | 0.59% | 0.99% | 2.02% | 1.95% | 1.53% | 1.01% | 0.38% | -3.54% | 1.12% | -6.29%
3 | COc1cc2c(cc1Nc1nc(Nc3ccsc3C(N)=O)c3cc[nH]c3n1)N(C(=O)CN(C)C)CCC2(C)C | 1.26% | 0.48% | 2.13% | 2.14% | 0.83% | 2.54% | 49.5% | 87.2% | 34.2% | 63.2%
4 | CCNC(=O)O[C@H]1CN[C@H](C#Cc2cc3ncnc(Nc4ccc(OCc5cccc(F)c5)c(Cl)c4)c3s2)C1 | 1.21% | 0.9% | 3.39% | 2.59% | 1.29% | 1.95% | 2.11% | 4.14% | 2.34% | 2.31%
5 | NC(=O)c1sc(-n2cnc3ccc(C(F)(F)F)cc32)cc1OCc1ccccc1Br | 0.43% | 0.68% | 2.44% | 2.18% | 0.75% | 1.39% | 5.91% | 9.67% | 4.43% | 14.5%
6 | Nc1nc(-c2ccc(F)cc2)c(-c2ccc3ncccc3n2)s1 | 0.67% | 1.34% | 2.24% | 2.19% | 5.53% | 1.9% | 5.89% | 5.57% | 6.78% | 7.94%
7 | Fc1ccc(-c2cc(-c3c[nH]nc3-c3ccccn3)ccn2)cc1 | 0.11% | 0.95% | 1.68% | 2.45% | 0.98% | 1.5% | 7.85% | 15.7% | 3.52% | 13.4%
8 | COc1ccc(-c2nn3ncccc3c2-c2ccnc(Nc3ccc4c(c3)OCCO4)n2)cc1 | -0.35% | -0.09% | -0.91% | -0.18% | 0.24% | 2.32% | -1.91% | -1.49% | 4.16% | 2.81%
9 | Fc1ccc(-c2nn3ccccc3c2-c2ccncc2)cc1 | 0.06% | 1.28% | 0.35% | 1.43% | 1.01% | 4.38% | 0.75% | -0.76% | 0.65% | 3.13%
10 | N#Cc1c(NC(=O)c2ccc(F)cc2)sc2c1CCCC2 | -0.22% | 0.69% | 0.36% | 0.77% | 2.13% | 0.2% | 2.85% | 4.08% | 0.7% | 4.43%
11 | CCn1c(-c2nonc2N)nc2ccccc21 | 1.46% | 2.48% | 0.69% | 2.24% | 0.81% | 3.67% | 1.21% | -3.25% | 1.89% | -9.67%
12 | COc1ccc(-c2cc(-c3c[nH]nc3-c3ccccn3)ccn2)cc1 | 0.93% | 1.5% | 2.54% | 1.95% | 1.66% | 1.52% | 8.13% | 8.91% | 3.59% | 6.26%
13 | O=S(=O)(CCNCc1ccc(-c2ccc3ncnc(Nc4ccc(OCc5cccc(F)c5)c(Cl)c4)c3c2)o1)c1ccccc1 | 1.7% | 1.71% | 2.21% | 3.29% | 0.84% | 3.13% | 1.68% | 1.4% | 8.83% | 2.27%
14 | Fc1cccc(COc2ccc(Nc3ncnc4sc(-c5ccco5)cc34)cc2Cl)c1 | 0.99% | 0.75% | 0.95% | 1.84% | 0.12% | 50.3% | 2.57% | 11.6% | 11.4% | 43.4%
15 | Cc1ccc(O)cc1Nc1ccnc2cc(-c3ccccn3)ccc12 | 1.31% | 1.02% | 2.69% | 2.45% | 1.16% | 2.32% | 1.43% | -3.7% | 4% | -2.85%
16 | COC(=O)Nc1nc2ccc(S(=O)(=O)c3ccc(NC(=O)Nc4cc(C(F)(F)F)ccc4F)cc3)cc2[nH]1 | 1.04% | 0.21% | 1.6% | 1.74% | 2.62% | 2.2% | -1.79% | -0.49% | 4.02% | 1.96%
17 | CCn1cc(-c2ccnc3[nH]ccc23)c(-c2cccc(NC(=O)Nc3ccc(OCc4ccccc4)cc3)c2)n1 | 1.5% | 1.68% | 1.8% | 3.99% | 0.23% | 2.59% | -2.36% | 0.99% | 3.4% | -2.29%

Row | Structure (SMILES) | inhibition [1] | inhibition [2] | inhibition [3] | inhibition [4] | inhibition [5] | inhibition [6] | inhibition [7] | inhibition [8] | inhibition [9] | inhibition [10]
18 | CC(C)COC(=O)c1ccc2c(c1)/C(=C/Nc1ccc(S(N)(=O)=O)cc1)C(=O)N2 | 1.6% | 2.22% | 0.67% | 1.73% | 1.5% | 6.82% | 1.33% | 10.1% | -4.26% | 9.41%
19 | CCCN1CCC(c2ccc(Nc3nc(Nc4cc(F)ccc4C(N)=O)c4cc[nH]c4n3)c(OC)c2)CC1 | -0.31% | 0.33% | 2.13% | 1.62% | 1.85% | 2.68% | 16.3% | 58.8% | 11.6% | 45%
20 | COc1ccc2c(-c3ccnc(Nc4cccc(OC(F)(F)F)c4)n3)cnn2n1 | 0.95% | 0.97% | 2.41% | 1.51% | 1.3% | 1.57% | 4.64% | 5.84% | 5.16% | 4.9%
21 | COc1cc(N2CCN(C(C)C)CC2)ccc1Nc1nc(Nc2ccc(F)cc2C(N)=O)c2cc[nH]c2n1 | 0.91% | 2.86% | 1.62% | 3.68% | 1.62% | 4.8% | 3.9% | 14.3% | 5.3% | 10.1%
22 | [O-][S+]1CCN(Cc2ccc(-c3ccc4ncnc(Nc5ccc(OCc6cccc(F)c6)c(Cl)c5)c4c3)o2)CC1 | 2.98% | 0.19% | 3.72% | 3.57% | 2.4% | 2.54% | 3.23% | 4.79% | 9.08% | 2.57%
23 | CCN1CCC(CC(=O)Nc2n[nH]c3nnc(-c4cccc(F)c4F)cc23)CC1 | 0.38% | 0.44% | -1.36% | 0.79% | -0.3% | 3.08% | 1.19% | 2.16% | 6.3% | 3.7%
24 | CNC(=O)c1cncc(/C=C/c2ccccc2Cl)c1 | 0.07% | 1.96% | 0.21% | 0.07% | -0.57% | 0.32% | 1.74% | 10.9% | 2.3% | 10.8%
25 | CCn1c(-c2nonc2N)nc2c(C#CC(C)(C)O)nc(OC[C@H](N)c3ccccc3)cc21 | 64.2% | 90.4% | 75.3% | 92% | 66.8% | 91.7% | 2.82% | 5.48% | 2.77% | 15%
26 | Clc1ccc(-c2nn3ncccc3c2-c2ccnc(Nc3ccccc3)n2)cc1 | 0.13% | 0.62% | 0.64% | 1.15% | 1.22% | -0.89% | 2.85% | 1.72% | 3.88% | -1.87%
27 | CS(=O)(=O)CCNCc1ccc(-c2ccc3ncnc(Nc4ccc(OCc5ccccc5)c(C(F)(F)F)c4)c3c2)o1 | 1.54% | 1.3% | 1.35% | 2.2% | 0.3% | 3.04% | -0.85% | 1.09% | 10.8% | 3.42%
28 | CNC(=O)c1cccc(C#Cc2cncnc2Nc2ccc(OCc3cccc(F)c3)c(Cl)c2)c1 | 0.17% | -0.5% | 0% | 0.98% | 0.81% | -1.1% | 0.71% | 3.57% | 1.29% | -1.25%
29 | c1ccc(COc2ccc(Nc3ncnc4ccc(-c5ccco5)cc34)cc2)cc1 | 0.02% | 0.01% | -0.87% | 0.43% | 0.39% | 2.23% | -0.04% | 4.75% | 5.57% | 5.11%
30 | Nc1nc(-c2cccc(Cl)c2)c(-c2ccc3ncccc3n2)s1 | -0.22% | 0.39% | 1.97% | 2.05% | 1.92% | 0.68% | 10.4% | 15.4% | 7.84% | 13.8%
31 | COc1cc(/C=N/Nc2ncnc3[nH]ncc23)ccc1O | 0.87% | 0.81% | 1.01% | 0.76% | 1.65% | 0.92% | 4.89% | 5.42% | 2.24% | 5.07%
32 | COc1ccc2[nH]c3c4[nH]c5ccc(OC)cc5c4c4c(c3c2c1)C(=O)NC4=O | 0.56% | 4.28% | 1.45% | 2.54% | 1.39% | 2.7% | 20.2% | 41.2% | 22.7% | 26.6%
33 | CC(=O)NCc1cccc(C#Cc2cncnc2Nc2ccc(OCc3cccc(F)c3)c(Cl)c2)c1 | -0.84% | -1.16% | -0.39% | 0.71% | 0.73% | 0.47% | 1.84% | 3.06% | -1.42% | 7.96%
